Source: PubChem BioAssay (National Center for Advancing Translational Sciences (NCATS))
RE007 growth inh – less growth of the S. pombe RE007 Vpr strain; 360,000 tested, 0.21% active; Potency, µM (titrated, usually from 92.2 µM), without a hit: at the highest dose activity change, negative = less growth, hits mostly inhibitors; S. pombe RE007 Vpr strain, BacTiter-Glo ATP luminescence, 24 h; AID 651644; active = well fitted falling curve with a large enough effect; inconclusive = small, poorly fitted or top-dose-only effect; inactive = no such curve, though single readings can be large or run the other way; also: potency is read from the fitted curve at half-maximal effect; % is scaled to controls: 0 for no effect and ±100 for the full control effect; nearly all actives have a fitted effect of over 50% in size
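Fission yeast RE007 carrying one integrated HIV-1 vpr copy, seeded at OD 0.01 in PMG+AL medium with 23 nL pinned compound. Grown 24 h at 30 degrees; viability read by BacTiter-Glo luminescence after 5 min.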
FBPA Giardia inh – Giardia lamblia aldolase inhibition | A8B2U2 | purified Giardia FBPA | Potency, µM (highest dose often 59.6 µM), for the others: at the highest dose activity, negative = inhibition, hits mostly inhibitors | 290,000 tested, 0.71% active | AID 2451; also: potency is read from the fitted curve at half-maximal effect; % is scaled to controls: 0 for no effect and ±100 for the full control effect; nearly all actives have a fitted effect of over 55% in size
Target sequence (A8B2U2 whole entry, looked up): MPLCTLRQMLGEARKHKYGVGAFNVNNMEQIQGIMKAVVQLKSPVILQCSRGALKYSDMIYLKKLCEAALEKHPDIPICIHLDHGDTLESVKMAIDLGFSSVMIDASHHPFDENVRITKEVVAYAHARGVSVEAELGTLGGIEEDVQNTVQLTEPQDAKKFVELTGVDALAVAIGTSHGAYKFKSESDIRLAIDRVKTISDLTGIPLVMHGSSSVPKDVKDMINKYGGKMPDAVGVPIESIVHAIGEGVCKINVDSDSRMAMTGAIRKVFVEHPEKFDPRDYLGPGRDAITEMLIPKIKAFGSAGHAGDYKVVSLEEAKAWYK
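40 nM FBPA preincubated 10 min at RT with compound (up to 57.5 uM final), then substrate plus GAPDH/TPI/NAD/arsenate coupling and diaphorase/resazurin added. Fluorescence read after 20 min at RT, 525/598 nm.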
LmPK inh – LmPK (Leishmania mexicana) enzyme inhibition; purified LmPK, Kinase-Glo ATP luminescence, 1 h; Potency, µM (doses to about 57.5 µM), for the others: at the top dose activity change, negative = inhibition, usual class: inhibitors; 290,000 tested, 0.37% active; also: potency is read from the fitted curve at half-maximal effect; % is scaled to controls: 0 for no effect and ±100 for the full control effect
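In 50 mM imidazole pH 7.2 with 7 mM MgCl2, LmPK (0.1 nM) turned over PEP (0.5 mM) and ADP (0.1 mM) for 1 h at room temperature. Luciferase read-out of ATP.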
Shiga toxin inh – Shiga toxin inhibition. AID 2315. Vero cells, Shiga toxin protein synthesis inhibition reporter. 290,000 tested, 9.2% active. inhibition, % at 38.7 µM; in the data active = inhibition mostly above about 28%, no sharp cut-off; inactive = mostly below about 43%; also: 0% is about no effect
Tb PYK inh – blocks Trypanosoma brucei pyruvate kinase | Q57TT1 | TbPYK enzyme, Kinase-Glo Plus ATP luminescence, 45 min | Potency, µM (doses to about 76.8 µM), for the others: at the highest dose activity, negative = inhibition, hits mostly inhibitors | 410,000 tested, 0.12% active; also: potency is read from the fitted curve at half-maximal effect; % is scaled to controls: 0 for no effect and ±100 for the full control effect; nearly all actives have a fitted effect of over 50% in size
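Quantitative HTS: titrated library compounds versus trypanosomal pyruvate kinase in TEA buffer (pH 7.2) containing KCl, MgCl2, BSA and Tween-20. Reactions were initiated with ADP, 130 uM final. Kinase-Glo Plus luminescence was read after 45 min at RT.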
CHX counter – counter-screen for Shiga toxin inhibitors: cycloheximide protein synthesis inhibition; cell reporter, cycloheximide protein synthesis inhibition counterscreen; max response, %; 300,000 tested, 12% active; in the data active = max response mostly above about 13%, no sharp cut-off; inactive = mostly below about 14%; also: read at 38.3 µM for the half of the compounds with a filed dose; 0% is about no effect
* = called active by the depositor; ? = inconclusive; . = no result shown; + = active, no number; [ ] = dose if it differs, or a comment. The full list was thinned out, with hits kept by preference. Unless noted, calls follow the shape of the dose curve; as a rule, active = well fitted curve in the direction sought with a large enough effect; inconclusive = small, poorly fitted or top-dose-only effect, or another doubt; inactive = no such curve, though single readings can be large; an effect the other way counts as inactive or inconclusive.

SMILES	RE007 growth inh	FBPA Giardia inh	LmPK inh	Shiga toxin inh	Tb PYK inh	CHX counter
CC(C)(C)C1CCC(=NNC(=S)NCc2ccccc2)CC1 (stereo unspecified)	3.0%	-19.6%	0.4%	-8.3	-1.0%	11.2
CN1CC(c2ccccc2Cl)C2(COc3ccccc3C2=O)C12C(=O)Nc1ccccc12 (stereo unspecified)	-6.6%	9.6%	8.4%	55.3	1.4%	16.1*
O=C1C(=Cc2cccc(F)c2)Cc2ccccc21	-8.0%[18.4 µM]	.	.	.	1.4%	.
CCn1cc2nc(SCc3ccccc3F)n(Cc3ccc(C)cc3)c(=O)c2n1	.	.	.	.	-4.2%	.
COc1cc(/C=N/Nc2nc3ccccc3s2)cc([N+](=O)[O-])c1O	3.9%	-14.4%	-7.1%	56.0*	-6.6%	19.0*
CCOc1ccc(C(=S)NC2CCCCC2)cc1OCC	-0.9%	6.1%	-1.1%	-2.0	?	5.5
COc1cccc(N2CCN(S(=O)(=O)c3ccc(-n4cnnn4)cc3)CC2)c1	-1.3%	0.3%	6.3%	-6.1	-0.3%	-1.9
CCC(C)[C@H](NC(=O)[C@@H]1Cc2ccccc2CN1)C(=O)NCc1ccc(C)cc1 (stereo partly specified)	-0.9%	.	.	.	5.3%	.
CCNC(=O)C1CCCN(C(=O)c2ccc(C(F)(F)F)cc2)CC1 (stereo unspecified)	-20.2%[18.4 µM]	.	.	.	5.3%	.
Cc1ccc(N=Cc2sc(O)c3ccccc23)c(C)c1	-14.6%	-0.3%	-6.8%	79.6*	-9.8%	34.2*
CCN(CC1CCCO1)C(=O)c1cc(COc2ccc(OC)cc2Cl)on1 (stereo unspecified)	-2.1%	12.3%	-2.9%	13.7	2.8%	15.7*
O=C(CNC(=O)c1ccc(F)cc1)NCc1ccc(Cl)cc1	-1.2%	-0.2%	1.1%	-5.9	15.2%	0.4
CCCCC/C=C\C/C=C\C/C=C\C/C=C\CCCC(=O)N(Cc1ccc(O)c(Cl)c1)Cc1ccc(O)c(Cl)c1	.	12.1%	.	62.8*	.	39.6
Cn1c(=O)n(CCOc2ccc(Cl)cc2Cl)c2ccccc21	3.1%	0.1%	2.0%	-8.8	-0.4%	-0.7
CCOC(=O)C1(NC(=O)C2(N3C(=O)c4ccccc4C3=O)CCCC2)CCCC1	-1.5%	.	.	.	-6.2%	.
O=C(N/N=C/c1cccs1)c1ccc(-n2cccc2)cc1	1.0%	1.3%	-0.4%	18.6	3.7%	21.7*
COc1ccc(NC(=O)NCc2cccnc2)cc1	-13.3%	.	-3.6%	-10.7	-24.4%	8.0
CCn1nc(C)c(Br)c1-c1nc(CS(=O)(=O)c2ccc(F)cc2)no1	4.8%	2.0%	1.2%	-3.1	-10.6%	7.1
CCNc1oc(COc2ccccc2F)nc1C#N	14.7%	0.2%	0.4%	106.6*	1.6%	25.7*
COc1ccc(NC(=S)NC(=O)CC(C)C)c(OC)c1	-12.8%	-0.1%	-3.7%	50.4*	-9.5%	20.7*
CCOC(=O)c1[nH]c(C)c(C(=O)N(C)C)c1C	-0.3%	?	6.3%	-13.5	-3.4%	8.4
CCc1ccc2oc(-c3cc(N)ccc3O)nc2c1	?	-2.5%	?	15.1	-20.6%	18.5*
O=C(/C(=C/O)N=Nc1ccccc1Cl)c1ccccc1	?	0.8%	4.7%	97.6	-1.3%	30.8*
COc1ccc(CC(=O)Nc2cc(C)ccn2)cc1	2.4%	7.1%	2.1%	86.3*	-2.1%	42.0*
CCOc1ccc2nc(NC(=O)Nc3ccccc3)sc2c1	-3.0%	3.2%	-4.1%	89.3	1.0%	21.5*
SMILES	RE007 growth inh	FBPA Giardia inh	LmPK inh	Shiga toxin inh	Tb PYK inh	CHX counter
Cc1cc(C)c(NC(=O)CSc2nc(=O)n(Cc3cccnc3)c3c2CCC3)c(C)c1	.	.	.	.	0.2%	.
COc1ccc(CCNC(=O)c2cccc(Nc3nc4ccccc4nc3-n3nc(C)cc3C)c2)cc1OC	.	.	.	.	-12.3%	.
CC1CCC/C(=C\c2ccc(O)cc2)C1=O (stereo unspecified)	?	.	.	.	2.4%	.
CCn1cc(C(=O)Nc2cccc(NC(C)=O)c2)c2cc(OC)c(OC)cc2c1=O	12.1%	7.5%	-2.0%	-13.7	-1.1%	4.9
Cc1ccc(C)c(C(=O)COC(=O)c2cccc(N3C(=O)c4c(C)nc5ccccc5c4C3=O)c2)c1	-3.9%	2.8%	0.4%	94.0*	5.6%	45.6*
C[C@H](CO)N1C[C@H](C)[C@@H](CN(C)S(=O)(=O)c2cccs2)Oc2c(NS(=O)(=O)c3ccccc3)cccc2C1=O	1.7%	.	.	.	2.7%	.
Cc1noc(C)c1C(=O)N1CCC2(CCCN(c3ccncc3)C2)CC1	.	7.6%	.	.	-6.7%	.
CCCCn1c(-c2csc3ccccc23)n[nH]c1=S	4.6%	9.7%	14.1µM*	-9.9	15.8µM*	-2.2
CC1(C)Cc2nc3sc(C(=O)NCCCO)c(N)c3cc2CO1	15.0%	-9.3%	-6.5%	90.5*	-3.3%	28.6*
CC(=O)c1cccc(NC(=O)NC2CCCCC2)c1	6.9%	0.4%	7.7%	16.7	1.7%	16.3
O=C(Nc1cc(Cl)ccc1Cl)c1ccc(-c2ccccc2)cc1	-10.2%	7.3%	-4.2%	34.8	-8.9%	17.2*
Cc1ccc2nc(NCc3ccccc3)c(C=O)c(=O)n2c1	7.6%	9.7%	0.8%	-10.5	1.9%	-0.5
Cc1ccc(NC(=O)CN(C)C(=O)CSc2nccn2C)cc1	-11.6%	.	.	.	3.7%	.
CCOc1ccccc1NCc1nnc(-c2ccccc2)o1	18.6%	-2.9%	1.8%	11.2	5.1%	14.7*
CCN(CC)CCOC(=O)c1ccc(NC(=O)CSc2nnc(-c3cccs3)n2CC)cc1	1.2%	.	.	.	-14.5%	.
CCOC(=O)c1[nH]c(C)c(C(=O)C(C)C)c1C	2.5%	-0.5%	11.8%	17.1	-3.0%	16.9*
O=[N+]([O-])c1cccnc1Oc1ccc(OCc2ccccc2)cc1	5.3%	4.1%	-2.0%	61.1*	-3.0%	62.8*
CC1CCCN(c2nc3ccsc3c(=O)s2)C1 (stereo unspecified)	-6.0%	6.2%	0.3%	118.7*	1.8%	43.6*
CCOC(=O)C1=C(CN2CCN(c3ccc(Cl)cc3)CC2)NC(=O)NC1c1ccc(F)cc1 (stereo unspecified)	.	.	.	.	-2.9%	.
CCOc1ccc2nc(NC(=O)c3ccccn3)sc2c1	14.1µM*	?	?	45.1*	-11.4%	24.2*
Cc1cc(C)n(-c2ccc(C(=O)Nc3nc4ccccc4s3)cc2)n1	-0.4%	3.7%	1.2%	26.0	1.3%	19.8*
CC(C)Cc1nnc(NC(=O)CCS(=O)(=O)c2ccc(Cl)cc2)s1	0.1%	-4.9%	-6.1%	11.3	2.3%	6.1
Cc1nnc(N/N=C/c2cc([N+](=O)[O-])c(N3CCC(C)CC3)cc2N2CCC(C)CC2)n1N	6.1%	9.98µM*	5.7%	24.0	1.2%	13.3
COc1ccc(C(=O)Nc2nc3ccccc3s2)c(OC)c1	?	-2.3%	-13.6%	-20.4	?	-7.0
Cc1cc(NC(=O)c2cccc(COc3ccc(Br)cc3)c2)no1	-10.2%	0.4%	-0.8%	+	-9.3%	111.8*
COc1ccccc1NC(=O)Nc1ccnn1C1CCN(C(=O)c2cscn2)CC1	15.9%	.	8.7%	29.1	2.9%	32.3*
Cc1cc(C)c(S(=O)(=O)N2CCOC2CNC(=O)C(=O)NCCN(C)C)c(C)c1 (stereo unspecified)	0.8%	.	-10.1%	-18.8	-3.1%	5.3
